Assay results from ChEMBL document CHEMBL3988442, “University of Dundee, Small-Polar-MMV Screening Library” (2021).
In all, about 53,000 compounds went through this assay and about 900 (1.7%) showed an effect of 50% or more. The sample holds strong results, similar compounds and a random draw of the others, so the mix is not that of the screen.

The molecules below were run on Mycobacterium tuberculosis (assay: Cornell - Phenotypic assay to identify agents that inhibit growth of Mycobacterium tuberculosis). Settings: 10 mM as filed; unlikely as a test dose.
Assay type: functional
Set-up: scale not given: direction of the effect not stated beside the values
`Cc1nc(CN2CCC3(C2)CN(C(=O)c2ccc[nH]2)C3)cs1` was tested, and the “Percent Effect” value was 9.497%.
In the case of `Cc1noc(CN(CCO)Cc2cc(Br)ccc2F)n1`, the “Percent Effect” value is reported as 29.28%.
For `CCNC(c1ccc(CC)cc1)c1cccnc1` (centres undefined), the “Percent Effect” value was -41.16%.
In the case of `Cn1ncc2c(N3CCN4CCCCC4C3)nc(C3CCCC3)nc21` (centres undefined), the “Percent Effect” value is reported as 27.57%.
In the case of `Fc1ccccc1CC1CCN(Cc2cscn2)CC1`, the “Percent Effect” value is reported as 30.5%.
`CC(C)(C)n1nnnc1CN(Cc1ccccc1)Cc1ccccc1Cl` was tested, and the “Percent Effect” value was 7.141%.
In the case of `COCCc1noc(CNC(C)(CO)C2CCCCC2)n1` (centres undefined), the “Percent Effect” value is reported as 19.83%.
`CCc1ccccc1NC(=O)c1cnn(C)c1C` was tested, and the “Percent Effect” value was 25.28%.
For `CN1CCO[C@H]2CN(C(=O)c3ccoc3)C[C@H]21.O=C(O)C(F)(F)F`, the “Percent Effect” value was 6.414%.
For `Cc1cc(CNc2ccc3nc(C)sc3c2)no1`, the “Percent Effect” value was 23.73%.
With `CCn1c(CN(C)Cc2cnc(C)s2)nc2c(F)cccc21` the “Percent Effect” value was 21.09%.
`Cc1cc(NC(=O)C(C)C)n(-c2nc(C)c(C)c(=O)[nH]2)n1` was tested, and the “Percent Effect” value was 105.9%.
`COc1cc(CNC(=O)c2csc(Br)c2)ccn1` was tested, and the “Percent Effect” value was 5.577%.
`CC(C)COCCC(=O)Nc1ccc2oc(=O)n(CCN(C)C)c2c1` was tested, and the “Percent Effect” value was -58.21%.
For `c1ccc(-c2nc(CNCCn3cccn3)cs2)cc1`, the “Percent Effect” value was 46.8%.
In the case of `O=C(O)c1cnc(N2CCCC2)nc1COc1ccc(F)cc1`, the “Percent Effect” value is reported as 38.38%.
`COCc1nc(C(=O)N2CCCC(n3cccn3)C2)cs1` (centres undefined) was tested, and the “Percent Effect” value was 67.19%.
`CN1CCOC(CNCc2coc(-c3cccc(Cl)c3)n2)C1` (centres undefined) was tested, and the “Percent Effect” value was 12.33%.
With `CC(C)C(=O)N1CCN(C(=O)c2cc(C(C)C)no2)[C@H]2CS(=O)(=O)C[C@H]21` the “Percent Effect” value was 24.89%.
For `Cc1cc(C)cc(OCCN2CCn3c(C)nnc3C2)c1`, the “Percent Effect” value was 12.04%.
For `CCN1CCN(C(=O)c2cc(-c3ccc(C)o3)n[nH]2)[C@H]2CS(=O)(=O)C[C@H]21`, the “Percent Effect” value was -0.2092%.
In the case of `COCc1nc2cc(NCc3csc(C)n3)ccc2o1`, the “Percent Effect” value is reported as 107.6%.
With `COc1ccccc1OCC(=O)NS(=O)(=O)c1ccccc1Br` the “Percent Effect” value was 29.83%.
`O=C(O)Cn1nc(-c2ccccc2F)ccc1=O` was tested, and the “Percent Effect” value was 3.999%.
With `CC(CN1CCOCC1)NC(=O)NCc1cccs1` (centres undefined) the “Percent Effect” value was -17.54%.
With `Cc1cc(C)c(CNC(=O)NCC(O)c2ccccc2F)c(=O)[nH]1` (centres undefined) the “Percent Effect” value was -14.22%.
In the case of `CC(C)n1ccc(CN2CCN(c3cc(NC4CC4)nc(N)n3)CC2)c1`, the “Percent Effect” value is reported as 13.37%.
`CCOCC1CN(S(=O)(=O)Cc2ccccc2)Cc2nccn2C1` (centres undefined) was tested, and the “Percent Effect” value was 3.802%.
For `COc1ccccc1C1(NCc2c(C)nc3c(C)cccn23)CCCC1.Cl`, the “Percent Effect” value was -17.64%.
With `CN(C)c1nccc(C2CN(c3ccccc3)CCO2)n1` (centres undefined) the “Percent Effect” value was 59.44%.
With `COc1cc(C)nc(N2CCN(C(=O)c3ccn(C)c(=O)c3)CC2)n1` the “Percent Effect” value was 29.4%.
For `COCCCN(Cc1ccncc1)c1ncc(C#N)cc1Cl`, the “Percent Effect” value was 15.37%.
`COc1cc(-c2cc(N)ncn2)cc(OC)c1OC` was tested, and the “Percent Effect” value was 14.69%.
With `O=C(c1cc(C2CCCCC2)no1)N1C[C@H]2C[C@H](O)C[C@H]2C1` the “Percent Effect” value was 24.89%.
For `COc1ccc(N(C(=O)c2ccccn2)C(C)C)cc1F`, the “Percent Effect” value was 9.62%.
`Cc1nnc(NCc2ccc(N3CCC(CO)CC3)cc2)c(C#N)c1C` was tested, and the “Percent Effect” value was -12.64%.
For `Cc1nc(Nc2cnccn2)cc(C2CCN(c3ncccn3)C2)n1` (centres undefined), the “Percent Effect” value was -14.64%.
For `Cc1ccc(-n2cnnn2)cc1NCC(=O)Nc1ccccc1Cl`, the “Percent Effect” value was 6.921%.
For `Cc1cn2c(n1)CCC(NC(=O)c1oc(Br)cc1C)C2` (centres undefined), the “Percent Effect” value was -43.16%.
With `Cc1cc(NC(=O)c2nc(N3CCCC3)ncc2Cl)nc(C(C)C)n1` the “Percent Effect” value was 24.2%.
`O=C(CCC(=O)N1CCC(Oc2ncccc2Br)CC1)c1ccccc1` was tested, and the “Percent Effect” value was 95.35%.
With `O=C(NCCc1cc(N2CCOCC2)nc(NC2CC2)n1)C1CCCO1` (centres undefined) the “Percent Effect” value was 34.16%.
`Br.COc1ccc(OCCc2cc(C3CCN(CC(C)C)C3)n[nH]2)cc1` (centres undefined) was tested, and the “Percent Effect” value was 44.88%.
For `Cc1cc(-c2cnc(N3CCCCCC3)nc2-c2cccnc2C)on1`, the “Percent Effect” value was 62.64%.
In the case of `Cc1cc(N(C)C)nc(C2(C)CCCNC2)n1` (centres undefined), the “Percent Effect” value is reported as -30.33%.
`CC(C)c1ccc(NS(=O)(=O)CC2=NC(=O)n3cccc3C2=O)cc1` was tested, and the “Percent Effect” value was 59.8%.
In the case of `Cc1ccc(CN2Cc3c(C(=O)N4CCN(C)CC4)nn(C)c3C2)s1.O=C(O)C(F)(F)F.O=C(O)C(F)(F)F.O=C(O)C(F)(F)F`, the “Percent Effect” value is reported as -2.835%.
In the case of `O=C(c1cc(C2CC2)[nH]n1)N1CCN(Cc2ccncc2)CC1`, the “Percent Effect” value is reported as 8.467%.
`COc1cccc(C2CC(=O)Nc3nc(N)sc32)c1OC` (centres undefined) was tested, and the “Percent Effect” value was 76.98%.
`Cc1cc(C[C@@H]2CCC[C@H]2NCc2ccccc2C(F)(F)F)on1.O=C(O)CC(O)(CC(=O)O)C(=O)O` was tested, and the “Percent Effect” value was 12.28%.
With `Cc1ccc(CN2CCc3onc(C(=O)NC(C)C)c3C2)o1.O=C(O)C(F)(F)F` the “Percent Effect” value was 1.183%.
`Cn1ccc(C(=O)N2CCCC(c3cc4cccnc4c(O)n3)C2)n1` (centres undefined) was tested, and the “Percent Effect” value was -16.1%.
`CNC(=O)CC1CCN(C(=O)NCc2cn3c(C)cccc3n2)CC1` was tested, and the “Percent Effect” value was 20.05%.
`CC1CCN(c2ccc(C(=O)N3CCCC3c3ccc[nH]3)cn2)CC1` (centres undefined) was tested, and the “Percent Effect” value was 84.24%.
